Compound activity: PubChem, several laboratories
EBV gp42 block – Epstein-Barr virus gp42 inhibitors, primary screen, biochemical, uHTS, fluorescence polarization; inhibition, % (tested at 21.74 µM); Glycoprotein 42 (Epstein-Barr virus (strain AG876)), Q1HVG2; Fluorescence polarization binding assay, mP read-out; 220,000 tested, 0.42% active; AID 1085, 2008; in the data active = inhibition above about 50%
Target sequence (Q1HVG2 whole entry, looked up): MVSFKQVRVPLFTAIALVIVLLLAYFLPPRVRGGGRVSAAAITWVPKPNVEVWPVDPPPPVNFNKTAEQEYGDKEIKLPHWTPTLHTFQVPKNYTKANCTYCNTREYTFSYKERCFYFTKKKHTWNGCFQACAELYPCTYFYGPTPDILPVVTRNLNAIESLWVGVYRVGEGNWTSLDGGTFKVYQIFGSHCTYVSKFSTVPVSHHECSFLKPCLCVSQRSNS
MCL1-BIM inh – inhibitors of MCL1 binding to BIM-BH3, primary screen, biochemical, fluorescence polarization; Induced myeloid leukemia cell differentiation protein Mcl-1 (Homo sapiens), Q07820; GST-MCL1 / FITC-Bim-BH3 fluorescence polarization; inhibition, % at 10.9 µM; 320,000 tested, 0.68% active; AID 2057, 2009;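 active = inhibition above the mean inhibition of all tested compounds plus 3 SD, set per campaign, cut at about 40% in these data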;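 also: 0% = DMSO wells and 100% = unlabeled Bim-BH3 peptide control; higher means more loss of mP so more displacement of Bim peptide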
GLD-1 RNA inh – GLD-1/TGE RNA complex disruptors, primary screen, biochemical, fluorescence polarization; Female germline-specific tumor suppressor gld-1 (Caenorhabditis elegans), Q17339; purified GLD-1 + fluorescein TGE RNA; inhibition, % at 5.96 µM; 320,000 tested, 0.44% active; AID 2280, 2010;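 active = percent inhibition above a per-plate cutoff, the plate mean of test compounds plus 3 SD, cut at about 30% in these data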;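 also: 0% = DMSO wells with GLD-1 and probe and 100% = wells lacking GLD-1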
MEX-5 binding – MEX-5 zinc finger RNA-binding disruptors – biochemical, C. elegans, fluorescence polarization, MLPCN library, primary screen. AID 1832, 2009. 300,000 tested, 0.38% active. MEX-5/FITC-TCR2 RNA binding; stronger effect = lower value. activity score (negative = inhibition of binding), % at 10 µM. Zinc finger protein mex-5 (Caenorhabditis elegans), Q9XUB2;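 active = inhibition past about -25% in most replicates, and total fluorescence under double the plate's negative control median, limit read from the data; inconclusive = replicates evenly split on the limit, or fluorescence at least double controls; inactive = too little inhibition in most replicates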;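 also: 0% = DMSO and -100% = 5 µM competing unlabeled TCR2 RNA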
Target sequence (Q9XUB2 whole entry, looked up): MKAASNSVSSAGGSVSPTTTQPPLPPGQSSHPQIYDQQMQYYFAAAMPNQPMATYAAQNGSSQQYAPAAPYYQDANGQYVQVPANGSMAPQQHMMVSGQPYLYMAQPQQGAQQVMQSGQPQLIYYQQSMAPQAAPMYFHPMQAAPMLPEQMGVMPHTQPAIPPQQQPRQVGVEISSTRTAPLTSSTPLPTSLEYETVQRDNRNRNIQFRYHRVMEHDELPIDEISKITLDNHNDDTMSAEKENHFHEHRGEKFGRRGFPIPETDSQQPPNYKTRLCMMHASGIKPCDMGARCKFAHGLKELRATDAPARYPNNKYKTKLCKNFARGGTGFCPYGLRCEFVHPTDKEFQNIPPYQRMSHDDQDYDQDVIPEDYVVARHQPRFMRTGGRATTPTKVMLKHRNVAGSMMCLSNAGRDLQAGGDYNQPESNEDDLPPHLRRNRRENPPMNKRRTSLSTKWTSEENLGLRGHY
Bcl-xL primary – inhibitors of human Bcl-xL, primary screen, biochemical, fluorescence polarization, HTS. Bcl-2-like protein 1 (Homo sapiens), Q07817. GST-Bcl-xL / FITC-Bim BH3 peptide fluorescence polarization. inhibition, % at 10.9 µM. 320,000 tested, 0.7% active;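 active = inhibition above the mean of all tested compounds plus 3 SD, cutoff set per campaign, cut at about 30% in these data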;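 also: 0% = DMSO wells and 100% = unlabeled Bim-BH3 peptide competitor; inhibitors lower millipolarization by displacing the labeled peptide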
Bcl-xL conf – Bcl-xL inhibitors blocking Bim BH3 binding, confirmation, counter-screen for MCL1 inhibitor project, biochemical, fluorescence polarization; inhibition, % at 10.9 µM; GST-Bcl-xL / FITC-Bim BH3 peptide FP binding; 1,700 tested, 54% active; shares compounds with MCL1-BIM inh; AID 2166, 2009;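 active = inhibition above a cutoff equal to the mean inhibition of all tested compounds plus 3 SD, cut at about 30% in these data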;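 also: 0% = DMSO wells and 100% = unlabeled Bim BH3 control peptide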
MCL1 BIM confirm – inhibitors of MCL1 binding to BIM-BH3, confirmation, biochemical, fluorescence polarization, triplicate | 1,700 tested, 61% active | inhibition, % at 10.9 µM | GST-MCL1 / FITC-Bim-BH3 fluorescence polarization | shares compounds with MCL1-BIM inh;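 active = inhibition above the average of all tested compounds plus 3 SD, cut at about 40% in these data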;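 also: 0% = DMSO wells and 100% = unlabeled Bim-BH3 control peptide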
The depositor's hits bear a star; u = inconclusive; x = not tested or not shown; + = active, no number. A selection: hits, their analogues and other compounds. The true share with any hit is near 1.3%.

SMILES | EBV gp42 block | MCL1-BIM inh | GLD-1 RNA inh | MEX-5 binding | Bcl-xL primary | Bcl-xL conf | MCL1 BIM confirm
CCNc1nc(ON=C(C)C)nc(N(C)C)n1 | 0.7 | 1.8 | -4.6 | -1.2 | -3.4 | x | x
COc1ccc(O)c(/C=C2/SC(=S)N(Cc3ccccc3)C2=O)c1 | x | -68.0 | -20.6 | 0.4 | -37.6 | x | x
CN(C)S(=O)(=O)N(CC(=O)Nc1ccc(S(=O)(=O)N2CCCC2)cc1)c1ccccc1 | x | 7.1 | 7.7 | 2.5 | 4.5 | x | x
CCOC(=O)C(C)Sc1nnc(NC(=O)c2ccc3c(c2)OCO3)s1 (centres undefined) | -1.0 | -6.0 | 5.3 | -1.9 | 1.4 | x | x
Cc1c(Nc2ccc(C=O)cc2)c(=O)n(-c2ccccc2)n1C | -25.1 | -6.3 | -3.9 | 0.8 | 0.1 | x | x
Cc1ccc[n+](-c2nc3ccccc3nc2C(=C=[N-])C#N)c1 | -7.2 | -0.7 | -21.6 | 0.6 | 6.3 | x | x
CC(=O)N=c1sc(C(C)(C)C)c(C)n1C | -14.1 | 1.4 | 2.0 | 1.8 | 5.0 | x | x
CCN1CNC(=S)N(C(C)c2ccccc2)C1 (centres undefined) | -3.9 | -3.4 | 0.4 | 0.3 | -2.7 | x | x
CCCCN(C)CCNC(=O)CCn1nc(-c2ccc(C)cc2)ccc1=O | x | 3.2 | 1.6 | -0.4 | 4.6 | x | x
Oc1ccc(N=C/C=C/c2ccc(Br)cc2)cc1-c1nc2ccccc2s1 | 1.0 | 47.8* | 20.1 | 2.6 | 45.8* | 26.5 | 18.8
O=C1CCCC(O)=C1N=Nc1ccc(C(=O)O)cc1 | 4.0 | 41.4* | -1.8 | -26.3* | 8.0 | 3.6 | 8.8
O=[N+]([O-])c1ccc2[nH]c(O)c(N=NC(=S)Nc3cccnc3)c2c1 | 59.4* | 42.1* | -1.9 | 2.6 | 18.3 | 32.4* | 33.4
Cc1ccc2c(C)c(C(=O)N(C)Cc3nccn3C)oc2c1C | x | -2.6 | 1.9 | 0.6 | 0.9 | x | x
CCOC(=O)N1CCN(C/C(Cl)=C/c2ccccc2)CC1 | x | 3.9 | -0.6 | 0.6 | 4.0 | x | x
COc1ccc(C(=O)Nc2cc(C(C)=O)c(C)oc2=O)cc1 | 10.2 | -1.8 | -7.8 | -2.2 | 3.2 | x | x
O=C(N/N=C/c1sc(=O)[nH]c1-[n+]1ccc2ccccc2c1)c1ccccc1[O-] | x | 178.3* | 164.6* | -13.7 | 156.0* | 30.8* | 32.2
O=c1cc2oc3cc(O)c(O)cc3c(-c3ccccc3[N+](=O)[O-])c-2cc1O | x | 86.5* | 8.4 | -10.7 | 31.0* | 61.6* | 103.5*
O=C(Nc1ccc(S(=O)(=O)Nc2nccs2)cc1)c1ccc(F)cc1 | x | -4.2 | 3.4 | 0.3 | -0.3 | x | x
NC(=O)C1(N2CCCCC2)CCN(C(=S)Nc2ccc(S(N)(=O)=O)cc2)CC1 | -10.7 | 11.6 | -0.9 | -0.9 | 4.4 | x | x
CC1(C)CC(=O)C2=C(C1)OC(N)=C(C#N)C21CCN(Cc2ccccc2)CC1 | 5.9 | 72.8* | 30.3 | -14.9 | 73.9* | 63.1* | 69.8*
CCOc1cc(/C=C(/C#N)c2nc3ccccc3[nH]2)ccc1Oc1ccc([N+](=O)[O-])cn1 | -7.1 | 1.4 | -2.7 | -0.1 | -4.0 | x | x
CC(C)(C)c1ccc(C(=O)NCCC(=O)N2CCC3(CC2)NCCc2[nH]cnc23)cc1 | x | -2.0 | -7.6 | 0.0 | -2.3 | x | x
CCCCCC#CCC#CCC#CCC#CCCCC(=O)O | 36.5 | 96.2* | 11.3 | -22.2 | 24.6 | 15.0 | 86.2*
CN1CCCc2cc3c(C(F)(F)F)cc(=O)oc3nc21 | 131.6* | 167.8* | 125.1* | u | 155.3* | 141.2* | 173.8*
C=CCOc1c(Br)cc(C2C3=C(CCCC3=O)N(C)C3=C2C(=O)CCC3)cc1OCC | 6.4 | 43.0* | 10.5 | 0.4 | 22.5 | 7.0 | 22.9
SMILES | EBV gp42 block | MCL1-BIM inh | GLD-1 RNA inh | MEX-5 binding | Bcl-xL primary | Bcl-xL conf | MCL1 BIM confirm
C=CCn1c(SCC(=O)Nc2ccc3c(c2)CCC3)nc2ccccc2c1=O | -4.0 | + | 1.9 | -1.5 | -1.0 | 5.7 | 14.6
O=C(N/N=C/c1sc(=O)[nH]c1-[n+]1ccccc1)c1ccccc1[O-] | 40.7 | 54.9* | 27.9 | -23.2 | 43.6* | 46.4* | 64.0*
CC(C)NCC(=O)Nc1c2c(nc3ccccc13)CCC2 | -11.7 | -3.5 | -3.1 | -0.6 | 1.0 | x | x
Cc1nn(-c2ccccc2)c(Cl)c1/C=N/O | -5.2 | 119.4* | 0.1 | -2.6 | 5.6 | 4.2 | 8.9
O=C(O)c1[nH]c2ccccc2c1C(c1cc(Cl)cc([N+](=O)[O-])c1O)c1c(C(=O)O)[nH]c2ccccc12 | x | 50.6* | 9.4 | -61.3* | 12.5 | 10.2 | 27.2
Cc1ccc(C(=O)N/C(=C\c2ccc(-c3ccccc3[N+](=O)[O-])o2)C(=O)NCCCN(C)C)cc1 | x | 79.7* | 51.3* | -26.6* | 75.9* | 19.1 | 9.0
O=C(Nc1nc(-c2ccco2)c(-c2ccco2)s1)c1cnccn1 | x | 101.5* | 13.7 | -0.5 | 33.3* | 16.3 | 27.3
Cc1nc2c([nH]1)C1(CCN(Cc3ccccc3)CC1)C(C#N)=C(N)O2 | 14.2 | + | 93.1* | x | 163.5* | 32.1* | 46.3*
COc1ccc(/C=C/C2=CCN(Cc3ccc(OC)cc3)CC2)cc1 | -7.3 | 8.5 | -0.6 | 1.1 | 11.8 | x | x
Cc1cc2ccccc2n1CCNC(=O)C(C)C | 12.3 | 84.4* | 96.4* | 0.2 | 75.5* | 25.0 | 35.0
CN1CCN(C2=Nc3c(Cl)cc(Cl)c4cccc2c34)CC1 | 63.1* | 80.0* | 39.9* | -7.4 | 74.7* | 82.3* | 109.7*
O=C(NC(c1ccccc1)c1ccccc1)C1CCCN(S(=O)(=O)c2cnc[nH]2)C1 (centres undefined) | 2.2 | 0.8 | 6.4 | 2.1 | 3.0 | x | x
COc1ccc(NC(=O)CSc2nnc(-c3cccs3)n2C)cc1OC | -7.2 | -1.1 | 2.2 | 1.2 | 3.1 | x | x
CC1=C(C(=O)Nc2ccccc2)C(c2ccc(C)o2)n2ncnc2N1 (centres undefined) | -24.1 | 12.6 | 0.6 | 0.1 | 7.0 | x | x
CCN(CC)c1ccc(/C=C/C(=O)c2ccc(Br)cc2)cc1 | + | 61.0* | 75.9* | -51.1* | 58.2* | 61.7* | 62.7*
Cc1ccc(C(=O)N/C(=C\c2ccc(-c3ccccc3[N+](=O)[O-])o2)C(=O)NCCN(C)C)cc1 | x | 65.8* | 22.6 | -10.5 | 56.3* | 7.4 | 2.0
COc1ccc(C(=O)c2ccsc2N)cc1 | x | 108.0* | 65.8* | 0.1 | 105.2* | 14.3 | 17.7
CCN(CC)C(=O)CSc1nnc2nnc3cc(OC)ccc3n12 | 123.8* | 148.3* | 120.0* | -77.0* | 137.6* | 124.4* | 158.9*
